From paper PMC12136788
Where a chain is given by its changes, count along the chain named. The full ranking holds about 5,800 sequences; the median of “enrichment r” is about 0.68, and the highest 2% start at about 11. This excerpt belongs to a sample that is enriched for the highest values.

T1: UNK ZnF1-6 (called full-length) (human, UniProt Q9C0B0 30-357)
T1 sequence: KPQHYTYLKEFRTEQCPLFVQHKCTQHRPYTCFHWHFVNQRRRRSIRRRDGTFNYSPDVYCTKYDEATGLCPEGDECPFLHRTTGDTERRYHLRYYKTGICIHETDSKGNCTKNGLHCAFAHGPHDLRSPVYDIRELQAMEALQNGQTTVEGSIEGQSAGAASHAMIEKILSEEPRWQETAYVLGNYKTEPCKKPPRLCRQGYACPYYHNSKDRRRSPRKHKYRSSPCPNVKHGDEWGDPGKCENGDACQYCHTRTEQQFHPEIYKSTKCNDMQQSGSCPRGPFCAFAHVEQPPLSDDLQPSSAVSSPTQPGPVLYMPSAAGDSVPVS

B1: chrX:133301433:133301604:-|3pUTR|ENSG00000076716|msi1|total|mutant (ssRNA)
RNA: GGGAGUUCUACAGUCCGACGAUCUUGUUUUUCUUGGGGGAUGGGGUGGGGUGGGAGCCGGCCGAGCUGAGAAUACUACAUCUCCGUGGUGACCUUCCGCCACGUGGGUGAAGUGGCAAAGGCCAUGGCCAUAUCUGUUGUCCCCAACAGAGGAUUGAGCAUCA
B2: chr21:44851366:44851434:-|CDS_3pUTR|ENSG00000183255|msi1_unk|total|mutant (ssRNA)
RNA: GGGAGUUCUACAGUCCGACGAUCAGGACAGUCCUCUCGUCUUGCAGACUGGUGACCUUCUAUUCCCUGUUCAUCUCUGUUUCCCGAUUCCGUCACUUGAAAUAAGAAAUCUUUGGGGUUUGGGCUUUUUUAUACUCUUCUCAGCAACAGAGGAUUGAGCAUCA
B3: ENSG00000142192:stop:overlap|stop_codon|ENSG00000142192|stop_codon|NA|stop_codon (ssRNA)
RNA: GGGAGUUCUACAGUCCGACGAUCAGAUGCAGCAGAACGGCUACGAAAAUCCAACCUACAAGUUCUUUGAGCAGAUGCAGAACUAGACCCCCGCCACAGCAGCCUCUGAAGUUGGACAGCAAAACCAUUGCUUCACUACCCAUCCAACAGAGGAUUGAGCAUCA
B4: chr1:13115521:13116400:-|CDS|ENSG00000275774|control|control|control (ssRNA)
RNA: GGGAGUUCUACAGUCCGACGAUCGAACAGAGCAAACAAGAGGUAGAGGUGAAAAAUGCUAAGUCAGAAGAGGAGCAGAGCAGUAGCUCCAUGAAGAAAGAUGAGACUCAUGUAAAGAUGGAGUCUGAGGGGGGUGCAGAAGACCAACAGAGGAUUGAGCAUCA
B5: ENSG00000070961:be:win_5251|3pUTR|ENSG00000070961|bound_else_gene|NA|bound_elsewhere_windowed (ssRNA)
RNA: GGGAGUUCUACAGUCCGACGAUCUGGAUUCUUUAGCUCUCUUUUUCUUUCCUUCAUCUACCUUCUUCUCUUUUUUGCCUCUGUCUUUACCCUUUAGAAACUGGCAUGUGUUAGGGCCCAGAUUUCACCAGAUACACAAUCCUCCAACAGAGGAUUGAGCAUCA
B6: ENSG00000198589:be:win_6101|CDS|ENSG00000198589|bound_else_gene|NA|bound_elsewhere_windowed (ssRNA)
RNA: GGGAGUUCUACAGUCCGACGAUCUAGGAAAUCAGAACUCAGAAAACGAGAUCCUCCUGGAAGGCGAUGAUGAUACUCUGUCAUCCGUGGAUGAGAAAGAUUUAGAGAAUCUUGCCGGUCCUGUUAGCCUGAGCACACCAGCUCCAACAGAGGAUUGAGCAUCA
B7: ENSG00000227500:stop:overlap|stop_codon|ENSG00000227500|stop_codon|NA|stop_codon (ssRNA)
RNA: GGGAGUUCUACAGUCCGACGAUCGCAACAGCCUGCCCGAGUACCCCACUGUGCCCAGCUACCCGGGCAGUGGCCAGUGGCCUUAGAGGGAGCCUGCCCUGCCCCCACCGCCCACCACCUCCUCCCCUUCAUUCCUGCUGCUACCAACAGAGGAUUGAGCAUCA
B8: chr20:3963869:3963970:-|CDS|ENSG00000101236|unk|total|mutant (ssRNA)
RNA: GGGAGUUCUACAGUCCGACGAUCAAUCUGCCUCUCAACAUAUAUAUUGUGGUUUUUGGUACUGCUAUAUUUGUCUUCAUCCUCCGUUUACUCUUCUGUUGCUACUUGAUCCGGUAACCAAUUUUCAUUCUAUGUUACUUCAAACAACAGAGGAUUGAGCAUCA
B9: chr2:216672374:216672548:-|3pUTR|ENSG00000115461|msi1|FALSE|unique (ssRNA)
RNA: GGGAGUUCUACAGUCCGACGAUCUUUUUCUUUUUUUUUUUGAAGACAGCAAUAACCACAGUACAUAUUACUGUAGUUCUCUAUAGUUUUACAUACAUUCAUACCAUAACUCUGUUCUCUCCUCUUUUUUGUUUUCAACUUUAACAACAGAGGAUUGAGCAUCA
B10: chr19:57593639:57593745:+|3pUTR|ENSG00000171649|unk|total|mutant (ssRNA)
RNA: GGGAGUUCUACAGUCCGACGAUCUGAACCUUCUUAUUUCUCUACAUUCUUGCCAUACUUGGUAUGGUCCGUCUUUUUAAUUUCCGUUGUUUUAACCGCUGUAUAACCGCAUCUGUCUGUGAUUUUAUUGCAUUUUUCUGGUAUCAACAGAGGAUUGAGCAUCA
B11: chr2:216672374:216672548:-|3pUTR|ENSG00000115461|msi1|total|mutant (ssRNA)
RNA: B9 RNA with U73C, A74C, U83C, A84C
B12: chr2:171983412:171983537:+|3pUTR|ENSG00000128708|unk|FALSE|unique (ssRNA)
RNA: GGGAGUUCUACAGUCCGACGAUCUGAUGACUUUAAUUUUAAAAUCUUGUGACAUUUUGCUUAUACUAAAAGUUAUCUAUCUUUAGUUGAAUAUUUUCUUUUGGAGAGAUUGUAUAUUUUAAAAUACUGUUUAGAGUUUAUGAGCAACAGAGGAUUGAGCAUCA
B13: chr19:57593639:57593745:+|3pUTR|ENSG00000171649|unk|FALSE|unique (ssRNA)
RNA: B10 RNA with C68U, C69A, C83U, C84A, C95U, C96A, C106U, C107A
B14: chr8:73046310:73046411:+|3pUTR|ENSG00000147601|msi1|FALSE|unique (ssRNA)
RNA: GGGAGUUCUACAGUCCGACGAUCUUGUAUUCUUUAAGAACCUUAUUUUGAUAAAAUGUAAAUUUGUUGAACCCUGCCACAUUUAGUAUCCCCACCCCCAAAUCCUGUUCCAAUGAAAAAAUUAAAACCUGAUACGAAAAAAAACAACAGAGGAUUGAGCAUCA

What follows are binders tested against T1, UNK ZnF1-6 (called full-length) (assay: nsRBNS (natural sequence RNA bind-n-seq); RBNS binding buffer (assumed for nsRBNS): 25 mM Tris pH 7.5, 150 mM KCl, 3 mM MgCl2, 0.01% Triton X-100, 500 ug/ml BSA, 20 U/ml SUPERase-In, 4 C; UNK is unkempt and MSI1 is Musashi-1; names of the RNAs are library labels; protein concentration not given here; high values mean tight binding).

Row | Binder | binding signal [enrichment R]
1 | B1 | 1.2
2 | B2 | 0.43
3 | B3 | 0.618
4 | B4 | 0.882
5 | B5 | 1.45
6 | B6 | 0.619
7 | B7 | 0.868
8 | B8 | 0.575
9 | B9 | 12.2
10 | B10 | 1.21
11 | B11 | 1.89
12 | B12 | 4.24
13 | B13 | 122
14 | B14 | 2.26
